Eight molecules from PubChem BioAssay (NCI) can be followed below.

The panel holds about 79,000 compounds, 15% with a hit somewhere; the sample as a whole holds those more often. Values without a mark were called inactive. The source made the active and inactive calls. Cut-off read from the data, not from the text of the source: active = growth inhibition above about 70%; inactive = the rest.

A short description of the experiment: NCI Yeast Anticancer Drug Screen. Data for the bub3 strain (AID 167). The following applies: S. cerevisiae bub3 mutant strain, stronger effect = higher value. Here is the method:
Growth inhibition of yeast strains with defined genetic alterations is measured as a screen for potential anti-cancer activity. Selected strains with alterations in DNA damage repair or cell cycle control were exposed to compounds and growth inhibition was measured relative to vehicle treated controls. The strain used in this assay is bub3

Where [1] appears, read: at 5.0 µM (retest, dose inferred, filed as 0.5).
[2] abbreviates: at 50.0 µM (retest, dose inferred, filed as 5.0).

As for `CC(=O)[O-].O=C([CH-]C(=O)c1ccccc1)c1ccccc1.O=C([CH-]C(=O)c1ccccc1)c1ccccc1.[Sm+3]`, the growth inhibition reads like this: (at 1.2 µM) 16%; (at 3.7 µM) 19%; under setting [1], 52%; (at 11.0 µM) 84% (active); (at 33.0 µM) 97% (active); under setting [2], 52%. Also, the growth inhibition is 90.8% (active) (at 50.0 µM) and 98% (active) (at 100.0 µM).

Take `O=C(O)C1C2CCC(C2)C1c1ccccc1` (centres undefined): the growth inhibition was -1% (at 1.2 µM); 11% (at 3.7 µM); 29% under setting [1]; 36% (at 11.0 µM); 77% (active) (at 33.0 µM); 90% (active) under setting [2]. The growth inhibition was 95% (active) (at 50.0 µM) and 94% (active) (at 100.0 µM).

Consider `CS(=O)(=O)OCCN(CCOS(C)(=O)=O)c1ccc(C=O)cc1`, for which the growth inhibition is, setting by setting: (at 1.2 µM) -6%; (at 3.7 µM) -3%; under setting [1], -8%; (at 11.0 µM) 10%; (at 33.0 µM) 38%; under setting [2], 37%. Further, the growth inhibition runs as follows: (at 50.0 µM) 73.2% (active); (at 100.0 µM) 72% (active).

Take `O=C(O)CCCOc1cc(Cl)c(Cl)cc1Cl`: the growth inhibition was -6% (at 1.2 µM); -3% (at 3.7 µM); 28% under setting [1]; -2% (at 11.0 µM); 43% (at 33.0 µM); 52% under setting [2]. The growth inhibition (at 50.0 µM) was 83.4% (active) and the growth inhibition (at 100.0 µM) was 78% (active).

On to `COC(=O)[C@@]12OC[C@]34[C@H]([C@@H](O)[C@@H]1O)[C@@]1(C)CC(=O)C(O)=C(C)[C@@H]1C[C@H]3OC(=O)[C@H](OC(=O)/C=C(\C)C(C)C)[C@@H]24`, for which the growth inhibition is 93% (active) under setting [1], 99% (active) under setting [2] and 91.5% (active) (at 50.0 µM).

Consider `C[C@]12CC/C(=N\NC(=O)c3ccncc3)C[C@@H]1CC[C@@H]1[C@@H]2CC[C@]2(C)[C@@H](O)CC[C@@H]12`, for which the growth inhibition reads like this: under setting [1], 2%; under setting [2], 37%; (at 50.0 µM) 35%.

Regarding `CC(=O)OCC1OC([S-])C(OC(C)=O)C(OC(C)=O)C1OC(C)=O.CC[PH+](CC)CC.CC[PH+](CC)CC.[Au].[Au]` (centres undefined), the growth inhibition under setting [1] was 99% (active), the growth inhibition under setting [2] was 99% (active) and the growth inhibition (at 50.0 µM) was 89.9% (active).

Turning to `N#Cc1ccccc1C(Cl)(Cl)Cl`, the growth inhibition was 26% under setting [1], 13% under setting [2] and 16.4% (at 50.0 µM).
